# Measured values from the supplement of paper PMC8728848.
# Shown is part of a subset that was picked to be rich in the strongest signals.
# B1: exo-alpha-sialidase (Propionibacterium acnes), Q6A7G1 (protein)
# chain: GSHMSGRAPAPVAATTQPKLVTGDITSTDQSGTNLFFGKKIVRNARGAIMKVDRTWPAAVPAPLPDVRADSSTRMLLGPVVDLAVNEHPEGVFYRIPALATASNGDLLASYDLRPGSAGDAPNPNSIVQRRSRDNGRTWGPQTVIHAGTPGRRKVGYSDPSYLVDPATGRILNFHVKSYDRGFATSEVGTDPDDRHVLHAEVSTSTDNGHTWTHRDITREITSDPTTRTRFVASGQGIALLHGPHAGRLIAQMTVRNSVGQQAQSIYSDDHGITWHAGNPVGRMMDENKVVELSDGTLMLNSRDAARSGRRKVAYSQDGGLTWGPVKLVDDLIDPTNNAQIIRAYPNARAGSAKARILLFTNARNATERVNGTLSVSCDDGRTWVSHQTYMPGEVGYTTAAVQSDGALGVLWERDGIRYSTIPMGWLNSVCPLAPSGRPTSGKPTSGTSLPPTAT
# B2: PEB3 (Campylobacter jejuni), Q0PBL7 (protein)
# chain: MKKIITLFGACALAFSMANADVNLYGPGGPHTALKDIANKYSEKTGVKVNVNFGPQATWFEKAKKDADILFGASDQSALAIASDFGKDFNVSKIKPLYFREAIILTQKGNPLKIKGLKDLANKKVRIVVPEGAGKSNTSGTGVWEDMIGRTQDIKTIQNFRNNIVAFVPNSGSARKLFAQDQADAWITWIDWSKSNPDIGTAVAIEKDLVVYRTFNVIAKEGASKETQDFIAYLSSKEAKEIFKKYGWRE
# Columns and labels:
# Assay in all cases: glycan array binding signal (z-score within array); higher = stronger binding
# Settings in all cases: glycan notation: IUPAC condensed, linker removed
# [1] = target: Fuc(a1-2)Gal(b1-3)GalNAc(b1-4)[Neu5Ac(a2-3)]Gal(b1-4)Glc
# Summary of the method: (§1)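 From the Consortium for Functional Glycomics database, 3228 arrays were curated, keeping only those whose protein sequence was available. Binding is given as a within-array Z-score averaged across arrays sharing a protein sequence and across linkers. Negative Z-scores can be read as non-binding.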
# Fuc(a1-2)Gal(b1-4)Glc = target: Fuc(a1-2)Gal(b1-4)Glc
# Summary of the method: as §1
# Fuc(a1-2)Gal(b1-4)Glc6S = target: Fuc(a1-2)Gal(b1-4)Glc6S
# Summary of the method: as §1
# [2] = target: Fuc(a1-2)[GalNAc(a1-3)]Gal(b1-3)GlcNAc
# Summary of the method: as §1
# [3] = target: Fuc(a1-3)[Gal(b1-4)]GlcNAc(b1-4)Gal(b1-4)[Fuc(a1-3)]GlcNAc
# Summary of the method: as §1
# Gal(a1-2)Gal = target: Gal(a1-2)Gal
# Summary of the method: as §1
# [4] = target: Gal(a1-3)Gal(b1-4)GlcNAc(b1-3)GalNAc
# Summary of the method: as §1
# Gal(a1-4)Gal(b1-4)Glc = target: Gal(a1-4)Gal(b1-4)Glc
# Summary of the method: as §1
# [5] = target: Gal(a1-4)Gal(b1-4)GlcNAc(b1-3)Gal(b1-4)Glc
# Summary of the method: as §1
# [6] = target: Gal(b1-3)GlcNAc(b1-3)Gal(b1-3)GlcNAc
# Summary of the method: as §1
# [7] = target: Gal(b1-4)GlcNAc(a1-6)Gal(b1-4)GlcNAc
# Summary of the method: as §1
# Gal3S(b1-3)GalNAc = target: Gal3S(b1-3)GalNAc
# Summary of the method: as §1
# Gal3S(b1-4)GlcNAc = target: Gal3S(b1-4)GlcNAc
# Summary of the method: as §1
# [8] = target: Neu5Ac(a2-3)Gal(b1-3)GalNAc
# Summary of the method: as §1
# [9] = target: Neu5Ac(a2-3)Gal(b1-3)GalNAc(b1-4)[Neu5Ac(a2-3)]Gal(b1-4)Glc
# Summary of the method: as §1
# [10] = target: Neu5Ac(a2-3)Gal(b1-3)GalNAc6S
# Summary of the method: as §1
# [11] = target: Neu5Ac(a2-3)Gal(b1-3)GlcNAc(b1-3)GalNAc
# Summary of the method: as §1
# [12] = target: Neu5Ac(a2-3)Gal(b1-3)[Fuc(a1-4)]GlcNAc(b1-3)Gal(b1-3)[Fuc(a1-4)]GlcNAc
# Summary of the method: as §1
# [13] = target: Neu5Ac(a2-3)Gal(b1-3)[Neu5Ac(a2-6)]GalNAc
# Summary of the method: as §1
# [14] = target: Neu5Ac(a2-3)Gal(b1-4)GlcNAc(b1-6)[Neu5Ac(a2-3)Gal(b1-3)]GalNAc
# Summary of the method: as §1
# [15] = target: Neu5Ac(a2-3)[Neu5Ac(a2-6)]GalNAc
# Summary of the method: as §1
# Neu5Ac(a2-6)GalNAc = target: Neu5Ac(a2-6)GalNAc
# Summary of the method: as §1
# [16] = target: Neu5Ac(a2-6)GlcNAc(b1-4)GlcNAc
# Summary of the method: as §1
# [17] = target: Neu5Gc(a2-3)Gal(b1-4)[Fuc(a1-3)]GlcNAc
# Summary of the method: as §1
# [18] = target: Fuc(a1-2)Gal(b1-3)[Fuc(a1-4)]GlcNAc
# Summary of the method: as §1
# [19] = target: Fuc(a1-2)Gal(b1-4)[Fuc(a1-3)]GlcNAc(b1-2)Man(a1-3)[Fuc(a1-2)Gal(b1-4)[Fuc(a1-3)]GlcNAc(b1-2)Man(a1-6)]Man(b1-4)GlcNAc(b1-4)GlcNAc
# Summary of the method: as §1
# [20] = target: Fuc(a1-2)[Gal(a1-3)]Gal(b1-4)Glc
# Summary of the method: as §1
# [21] = target: Fuc(a1-2)[Gal(a1-3)]Gal(b1-4)GlcNAc
# Summary of the method: as §1
# [22] = target: Fuc(a1-3)[Gal(b1-4)]GlcNAc(b1-4)Gal(b1-4)[Fuc(a1-3)]GlcNAc(b1-4)Gal(b1-4)[Fuc(a1-3)]GlcNAc
# Summary of the method: as §1
# [23] = target: Fuc(a1-3)[Gal3S(b1-4)]GlcNAc6S
# Summary of the method: as §1
# Fuc(a1-4)GlcNAc = target: Fuc(a1-4)GlcNAc
# Summary of the method: as §1
# Gal(a1-3)Gal = target: Gal(a1-3)Gal
# Summary of the method: as §1
# [24] = target: Gal(a1-3)Gal(b1-3)[Fuc(a1-4)]GlcNAc(b1-2)Man(a1-3)[Gal(a1-3)Gal(b1-3)[Fuc(a1-4)]GlcNAc(b1-2)Man(a1-6)]Man(b1-4)GlcNAc(b1-4)GlcNAc
# Summary of the method: as §1
# [25] = target: Gal(b1-3)GlcNAc(b1-3)Gal(b1-4)GlcNAc(b1-6)[Gal(b1-3)GlcNAc(b1-3)]Gal(b1-4)Glc
# Summary of the method: as §1
# [26] = target: Gal(b1-3)[Fuc(a1-4)]GlcNAc(b1-3)Gal(b1-4)[Fuc(a1-3)]GlcNAc
# Summary of the method: as §1
# [27] = target: Gal(b1-3)[Neu5Ac(a2-6)]GalNAc
# Summary of the method: as §1
# [28] = target: Gal(b1-4)GlcNAc(b1-3)[Gal(b1-4)GlcNAc(b1-6)]Gal(b1-4)GlcNAc
# Summary of the method: as §1
# [29] = target: Gal(b1-4)GlcNAc(b1-6)[Gal(b1-3)]GalNAc
# Summary of the method: as §1
# [30] = target: GalNAc(b1-4)GlcNAc(b1-2)Man(a1-3)[GalNAc(b1-4)GlcNAc(b1-2)Man(a1-6)]Man(b1-4)GlcNAc(b1-4)GlcNAc
# Summary of the method: as §1
# [31] = target: GlcNAc(a1-4)Gal(b1-4)GlcNAc(b1-3)Gal(b1-4)[Fuc(a1-3)]GlcNAc(b1-3)Gal(b1-4)[Fuc(a1-3)]GlcNAc
# Summary of the method: as §1
# [32] = target: GlcNAc(b1-2)Gal(b1-3)GalNAc
# Summary of the method: as §1
# [33] = target: GlcNAc(b1-3)Gal(b1-3)GalNAc
# Summary of the method: as §1
# GlcNAc(b1-3)GalNAc = target: GlcNAc(b1-3)GalNAc
# Summary of the method: as §1
# [34] = target: Man(a1-2)Man(a1-3)[Man(a1-6)]Man(a1-6)[Man(a1-2)Man(a1-3)]Man(b1-4)GlcNAc(b1-4)GlcNAc
# Summary of the method: as §1
# [35] = target: Man(a1-3)[Man(a1-6)]Man(a1-6)[Man(a1-3)]Man
# Summary of the method: as §1
# [36] = target: Neu5Ac(a2-3)Gal(b1-3)GlcNAc(b1-3)Gal(b1-4)GlcNAc
# Summary of the method: as §1
# [37] = target: Neu5Ac(a2-3)Gal(b1-4)GlcNAc(b1-3)Gal(b1-4)GlcNAc(b1-3)Gal(b1-4)GlcNAc
# Summary of the method: as §1
# [38] = target: Neu5Ac(a2-3)Gal(b1-4)GlcNAc(b1-3)Gal(b1-4)[Fuc(a1-3)]GlcNAc
# Summary of the method: as §1
# [39] = target: Neu5Ac(a2-3)Gal(b1-4)[Fuc(a1-3)]GlcNAc(b1-3)GalNAc
# Summary of the method: as §1
# [40] = target: Neu5Ac(a2-6)Gal(b1-4)GlcNAc(b1-2)Man(a1-3)[Neu5Ac(a2-6)Gal(b1-4)GlcNAc(b1-2)Man(a1-6)]Man(b1-4)GlcNAc(b1-4)GlcNAc
# Summary of the method: as §1
# [41] = target: Neu5Ac(a2-6)Gal(b1-4)GlcNAc(b1-2)Man(a1-6)[GlcNAc(b1-2)Man(a1-3)]Man(b1-4)GlcNAc(b1-4)GlcNAc
# Summary of the method: as §1
# [42] = target: Neu5Ac(a2-6)Gal(b1-4)GlcNAc(b1-3)GalNAc
# Summary of the method: as §1
binder,measurement,setting,value
B1,glycan array binding signal (z-score),[1],-0.338
same,glycan array binding signal (z-score),Fuc(a1-2)Gal(b1-4)Glc,-0.361
same,glycan array binding signal (z-score),Fuc(a1-2)Gal(b1-4)Glc6S,-0.256
same,glycan array binding signal (z-score),[2],-0.343
same,glycan array binding signal (z-score),[3],-0.311
same,glycan array binding signal (z-score),Gal(a1-2)Gal,-0.331
same,glycan array binding signal (z-score),[4],-0.36
same,glycan array binding signal (z-score),Gal(a1-4)Gal(b1-4)Glc,-0.366
same,glycan array binding signal (z-score),[5],-0.337
same,glycan array binding signal (z-score),[6],-0.354
same,glycan array binding signal (z-score),[7],-0.353
same,glycan array binding signal (z-score),Gal3S(b1-3)GalNAc,-0.343
same,glycan array binding signal (z-score),Gal3S(b1-4)GlcNAc,-0.268
same,glycan array binding signal (z-score),[8],3.6
same,glycan array binding signal (z-score),[9],6.27
same,glycan array binding signal (z-score),[10],3.54
same,glycan array binding signal (z-score),[11],3.71
same,glycan array binding signal (z-score),[12],0.022
same,glycan array binding signal (z-score),[13],3.45
same,glycan array binding signal (z-score),[14],4.39
same,glycan array binding signal (z-score),[15],4.53
same,glycan array binding signal (z-score),Neu5Ac(a2-6)GalNAc,-0.072
same,glycan array binding signal (z-score),[16],3.52
same,glycan array binding signal (z-score),[17],-0.196
B2,glycan array binding signal (z-score),[1],0.671
same,glycan array binding signal (z-score),[18],7.5
same,glycan array binding signal (z-score),[19],4.64
same,glycan array binding signal (z-score),[20],-1.35
same,glycan array binding signal (z-score),[21],0.283
same,glycan array binding signal (z-score),[22],0.144
same,glycan array binding signal (z-score),[23],0.696
same,glycan array binding signal (z-score),Fuc(a1-4)GlcNAc,-0.82
same,glycan array binding signal (z-score),Gal(a1-3)Gal,-0.384
same,glycan array binding signal (z-score),[24],4.25
same,glycan array binding signal (z-score),[4],0.06
same,glycan array binding signal (z-score),[25],-0.921
same,glycan array binding signal (z-score),[26],-0.524
same,glycan array binding signal (z-score),[27],-1.27
same,glycan array binding signal (z-score),[28],-0.199
same,glycan array binding signal (z-score),[29],0.227
same,glycan array binding signal (z-score),[30],4.25
same,glycan array binding signal (z-score),[31],3.7
same,glycan array binding signal (z-score),[32],-0.834
same,glycan array binding signal (z-score),[33],2.96
same,glycan array binding signal (z-score),GlcNAc(b1-3)GalNAc,-0.715
same,glycan array binding signal (z-score),[34],-0.005
same,glycan array binding signal (z-score),[35],-1.11
same,glycan array binding signal (z-score),[36],-0.117
same,glycan array binding signal (z-score),[37],-1.17
same,glycan array binding signal (z-score),[38],0.473
same,glycan array binding signal (z-score),[39],4.53
same,glycan array binding signal (z-score),[40],0.39
same,glycan array binding signal (z-score),[41],-0.237
same,glycan array binding signal (z-score),[42],-0.21
